DRD3 agonist – D3 dopamine receptor (human) agonism | D3R DiscoveRx beta-arrestin cells, luminescence, 90 min | max activation, % | 410,000 compounds, 0.58% hits | AID 652048; in the data active = max activation above about 30%; also: 0% is about no effect
Target sequence (P35462 whole entry, looked up): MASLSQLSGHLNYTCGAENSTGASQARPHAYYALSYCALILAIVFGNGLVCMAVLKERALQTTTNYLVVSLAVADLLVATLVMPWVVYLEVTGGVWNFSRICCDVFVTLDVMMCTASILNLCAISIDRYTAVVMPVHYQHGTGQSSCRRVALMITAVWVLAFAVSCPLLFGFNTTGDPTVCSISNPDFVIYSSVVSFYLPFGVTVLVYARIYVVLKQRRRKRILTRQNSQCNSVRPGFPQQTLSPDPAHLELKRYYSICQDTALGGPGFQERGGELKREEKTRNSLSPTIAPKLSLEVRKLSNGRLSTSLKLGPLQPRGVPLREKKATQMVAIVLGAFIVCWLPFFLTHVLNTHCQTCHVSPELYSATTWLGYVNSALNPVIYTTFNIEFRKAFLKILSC
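Cells at 1500/well, incubated overnight, then treated with pinned compounds (dopamine as control) for 90 min at 37 degrees C. DiscoveRx reagent added for 30 - 60 minutes at room temperature; luminescence read.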
D1 ag – activates the human D1 dopamine receptor | HEK293 T-REx D1 cells, calcium flux, agonist mode | P21728 | activation, % at 2 µM | AID 504660 | 360,000 compounds, 1% hits; in the data active = activation above about 30%; also: 0% is about no effect
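Agonism was scored from calcium flux recorded over 180 s (1 read/s) after pintool compound addition, following a 10-cycle baseline. Cells were inducible force-coupled HEK293 TREx D1, plated overnight at 30 C and loaded with no-wash calcium dye.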
D3 antag – blocks the human D3 dopamine receptor. P35462. D3R cells, DiscoveRx beta-arrestin luminescence, antagonist mode; stronger effect = lower value. max response, negative = inhibition, %. 360,000 compounds, 2.5% hits. AID 652054; in the data active = max response below about -50%; also: % is scaled to controls: 0 for no effect and ±100 for the full control effect
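Cells expressing the human receptor were seeded at 1500 cells/well, incubated overnight at 37 degrees C in 5% CO2, then exposed to library compounds with dopamine controls for 90 minutes at 37 degrees C before luminescent detection.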
D1 potentiator – potentiators of human D1 dopamine receptor; HEK293 TREx D1 cells, calcium flux, dopamine EC20 potentiation; potentiation, % at 10 µM; 360,000 compounds, 0.036% hits; AID 504651; in the data active = potentiation above about 30%; also: 0% is about no effect
D1 antag – blocks dopamine activation of the human D1 receptor. P21728. HEK293 TREx D1 cells, calcium flux, dopamine EC80; stronger effect = lower value. activity change, negative = inhibition, % at 10 µM. 360,000 compounds, 3.2% hits. AID 504652; in the data active = activity change below about -30%; also: % is scaled to controls: 0 for no effect and ±100 for the full control effect
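Allosteric or orthosteric antagonism assessed as attenuation of the calcium response to EC80 dopamine, added 180 s after compound, in induced HEK293 Trex D1 cells loaded with no-wash calcium dye.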
* hit, by the source's call; ? = inconclusive; · = no result given. Rows were chosen to be rich in hits. Some 6% of all compounds tested hit in one or more screens of this group.

SMILES	DRD3 agonist	D1 ag	D3 antag	D1 potentiator	D1 antag
O=C(CCc1nnc2n(Cc3ccccc3Cl)c(=O)c3ccccc3n12)Nc1ccccc1	-5	1	·	1	-10
CCN1CCN(c2ccc(S(=O)(=O)N3CCCCC3)cc2NC(=O)Cc2ccccc2)CC1	-7	2	-18	8	4
COc1ccc(-c2noc(-c3ccc(NCc4ccc(C)cc4)c([N+](=O)[O-])c3)n2)cc1OC	3	7	·	1	-68*
COCC(C)NC(=O)CCS(=O)(=O)c1nc(-c2ccc(OC)cc2)cc(C(F)(F)F)n1 (centres undefined)	-18	3	-87*	-3	-8
CCOC(=O)c1[nH]c(C)c(C(=O)OCC(=O)N(Cc2ccccc2)C(C)C)c1C	7	0	27	0	-20
COc1cccc(-c2ccc3c(c2)O[C@@H](CN(C)Cc2cncnc2)[C@@H](C)CN([C@H](C)CO)S3(=O)=O)c1	-11	·	-19	·	·
Cc1noc(C)c1CSCC(=O)Nc1nc(-c2ccc(F)c(F)c2)cs1	27	16	52	-11	-43*
COc1ccc2nc(SCC(=O)NC3CCCCC3C)[nH]c2c1 (centres undefined)	-3	0	0	-15	-40*
Cc1ccccc1Nc1c(-c2ccc(N3CCOCC3)cc2)nc2ccc(Br)cn12	-15	3	·	-1	-8
COc1cc(NC(=O)c2sc3nc4n(c(=O)c3c2C)CCCCC4)cc(OC)c1OC	1	0	·	-3	-14
COc1ccc(NC(=O)CN(C)S(=O)(=O)c2ccc3nc(C)sc3c2)cc1	4	-1	·	-1	-25
Cc1ccc(Oc2ccc(OCC(=O)NC3CCS(=O)(=O)C3)cc2)cc1 (centres undefined)	-4	36*	3	·	-48*
Cn1c2ccccc2c2cc(/C=N/NC(=O)c3ccc(O)cc3O)ccc21	-4	1	-7	-1	-1
O=Cc1ccccc1-n1cccn1	5	2	4	-1	-33*
CC1(C(=O)Nc2cccc(C(F)(F)F)c2)Cc2c(-c3ccc4c(c3)OCO4)ccnc2O1 (centres undefined)	-15	·	-59*	·	·
Cc1[nH]c(=O)[nH]c(=O)c1S(=O)(=O)N1CCCC(C(=O)NCCc2ccc(Cl)cc2)C1 (centres undefined)	2	-3	-11	-10	-35*
COc1ccc(OC(=O)c2cnc3n(c2=O)CCS3)cc1	-2	-1	4	-2	-2
CCOC(=O)c1sc2ccccc2c1S(=O)(=O)N1CCN(c2cccc(C)c2C)CC1	10	2	·	-2	38
Cn1ncc2c(Nc3cccc(C#N)c3)ncnc21	-17	-4	·	-2	-3
CCCCc1cc(=O)oc2cc(C)c(CN3CCCC3)c(O)c12	30*	0	16	-5	5
Cc1ccc(CN(C(=O)COc2ccccc2[N+](=O)[O-])c2ccccn2)o1	38*	-2	·	0	8
Cc1oc2ncn(C)c(=O)c2c1C(=O)N1CCN(c2ccc(Cl)cc2)CC1	2	1	·	-2	-21
CCN1CCN(c2ccc(NC(=O)Cc3ccccc3)cc2)CC1	1	3	-22	-6	-62*
Cc1cn2c(=O)cc(COC(=O)c3ccc(NC(=O)COc4ccc(C)c(C)c4)cc3)nc2s1	8	2	·	0	-36*
Cc1ccccc1N1CCN(CCCN2C(=O)CC(=C(c3ccccc3)c3ccccc3)C2=O)CC1	-29	3	?	-5	-3
SMILES	DRD3 agonist	D1 ag	D3 antag	D1 potentiator	D1 antag
COc1ccccc1NC(=O)N1c2ccccc2Sc2ccccc21	-10	4	·	-2	-3
CC(=O)Nc1ccc(Nc2cc(C)nc3c(-c4ccccc4)c(C)nn23)cc1	5	4	5	8	-30*
COc1ccc(NC(=O)Nc2ccc(F)cc2)cn1	3	16	7	-2	-18
COc1ccc(N2CC(NC(=O)COc3cccc(C)c3)CC2=O)cc1OC (centres undefined)	-13	33*	·	0	·
Cc1noc(C)c1S(=O)(=O)N(CC(=O)NCc1ccc(F)cc1)c1ccc(C(C)C)cc1	4	3	5	-5	-35*
CC1(C(=O)NS(=O)(=O)c2ccccc2Cl)CCN1C(=O)Cc1cc(F)ccc1F (centres undefined)	11	·	3	·	·
COCC(C)N1CC(O)=C(c2nc(-c3ccc(Cl)cc3)cs2)C1=N (centres undefined)	3	1	-9	-16	-31*
Cc1cccc(NC(c2nnc(-c3ccccc3)o2)c2ccc(F)cc2Cl)c1C (centres undefined)	2	2	·	-6	20
CCNC(=O)C1CCCN(Cc2ccc(C(=O)OCC)cc2)CC1 (centres undefined)	-8	·	0	·	·
COc1ccc([N+](=O)[O-])c(S(=O)(=O)c2ccccc2)n1	-45	2	-76*	-3	8
O=C(CNC(=O)c1ccc2c(c1)OCO2)N/N=C/c1cc(Br)ccc1O	3	2	10	3	-6
COC(=O)c1ccc(Cn2c(SCc3cccc(C)c3)nc3ccncc32)cc1	-13	52*	·	2	-32*
Cc1ccc(CN(C(=O)c2ccc(F)cc2)c2ccccn2)o1	-1	-3	·	-1	12
C[C@@H]1[C@H]2[C@@H](O[C@@H]3O[C@H](CO)[C@@H](O)[C@H](O)[C@H]3O)OC=C(C(=O)O)[C@H]2C[C@@H]1O	43*	14	-12	1	1
CC1(C)NC(=O)N(CC(O)COc2ccccc2C(=O)N2CCCCC2)C1=O (centres undefined)	4	2	18	-2	-30*
Nc1ccc(S(=O)(=O)NC2=NCCCCC2)cc1N	-8	3	-13	-5	12
Cn1c(=O)c2cc(NC(=S)NC3CC3)ccc2n1C/C=C/c1ccccc1	2	·	14	·	·
O=C(N/N=C/c1cccc2cccnc12)c1ccccc1O	-15	9	-53*	-5	9
C=C(CN(C)C)C(=O)c1ccc(OC2OC(COC(C)=O)C(OC(C)=O)C(OC(C)=O)C2OC(C)=O)cc1 (centres undefined)	-16	·	-82*	·	·
COc1cccc(Nc2c(Nc3cccc(OC)c3)c(=O)c2=O)c1	-35	2	-68*	-2	6
CCOc1ccccc1CNC(=O)C1CCCN(c2ncnc3c2nc2n3CCCCC2)C1 (centres undefined)	-7	2	-3	-7	-13
Cc1cccc(C)c1NC(=O)Cn1c(=O)n(CCC(=O)NCc2ccccc2Cl)c(=O)c2sccc21	4	9	·	1	-8
CC1(C)CC(=O)C2=C(C1)NC(=O)CC2c1cc(F)ccc1F (centres undefined)	-2	2	0	-10	-12
COc1ccc(NC(=O)COc2ccc(Br)cc2)c(OC)c1	3	7	0	-7	-4
Nc1cc(=O)[nH]c(SCC(=O)N2CCN(S(=O)(=O)c3ccc4ccccc4c3)CC2)n1	1	-4	3	-1	-14
